# Laboratory results from PubChem BioAssay (NCI).
# This is part of a sample that, as a whole, favours compounds with a hit. Of some 83,000 tested, about 20% had one in any assay.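 Single-dose data. Exposure time 48 hours. Values below 10 considered active.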 Values without a mark were called inactive. Calls of active or inactive are those of the source.
# Assays:
# Test in all cases: NCI-60 one-dose screen, 48 h (100 = growth as untreated, 0 = no growth, -100 = all killed)
# Settings in all cases: 10 µM unless noted
# DU-145 prostate = system: DU-145 prostate
# K-562 leukemia = system: K-562 leukemia
# MALME-3M melanoma = system: MALME-3M melanoma
# MDA-MB-231 breast = system: MDA-MB-231 breast
# RXF 393 renal = system: RXF 393 renal
# SF-268 CNS = system: SF-268 CNS
# SF-295 CNS = system: SF-295 CNS
# SF-539 CNS = system: SF-539 CNS
# UACC-257 melanoma = system: UACC-257 melanoma
# M14 melanoma = system: M14 melanoma
# HCT-15 colon = system: HCT-15 colon
# HT29 colon = system: HT29 colon
# SNB-75 CNS = system: SNB-75 CNS
# SNB-19 CNS = system: SNB-19 CNS
# U251 CNS = system: U251 CNS
# PC-3 prostate = system: PC-3 prostate
# SK-MEL-5 melanoma = system: SK-MEL-5 melanoma
# LOX IMVI melanoma = system: LOX IMVI melanoma
# SK-MEL-28 melanoma = system: SK-MEL-28 melanoma
# UACC-62 melanoma = system: UACC-62 melanoma
Structure (SMILES),growth (DU-145 prostate),growth (K-562 leukemia),growth (MALME-3M melanoma),growth (MDA-MB-231 breast),growth (RXF 393 renal),growth (SF-268 CNS),growth (SF-295 CNS),growth (SF-539 CNS),growth (UACC-257 melanoma),growth (M14 melanoma),growth (HCT-15 colon),growth (HT29 colon) [%],growth (SNB-75 CNS),growth (SNB-19 CNS) [%],growth (U251 CNS),growth (PC-3 prostate),growth (SK-MEL-5 melanoma),growth (LOX IMVI melanoma),growth (SK-MEL-28 melanoma),growth (UACC-62 melanoma)
N#Cc1c(N2CCNCC2)nc2sc3cc(Cl)c(Cl)cc3n2c1=N,122%,77.4%,119%,84.1%,19.1%,117%,113%,86.1%,124%,106%,122%,98.7,62.2%,98.5,107%,94.2%,89.9%,93.5%,120%,
CN1CCN(C(=O)c2c3c(n4ccccc24)C(=O)c2ncccc2C3=O)CC1,56.8%,54.1%,72.1%,79.5%,60.8%,52.9%,73.5%,58%,97.7%,49%,46%,93.3,39.9%,50.4,66.5%,54.8%,65.6%,30.3%,103%,
Cc1cc[c-]cc1.Fc1c[c-]c(-c2ccccn2)c(F)c1.[Pt+2].c1ccc(P(C[PH+](c2ccccc2)c2ccccc2)c2ccccc2)cc1,17.5%,8.02% (active),-15.8% (active),-9.05% (active),23.1%,9.02% (active),6.93% (active),21.5%,-12.1% (active),22%,47%,16.9,4.48% (active),17.5,12.9%,11.2%,-94.9% (active),18.5%,36.4%,9.82% (active)
Cc1ccc(C(=O)COc2cccc(/C=C3\Oc4ccccc4C3=O)c2)cc1,123%,75.8%,106%,83.1%,94.5%,120%,120%,103%,129%,101%,105%,,104%,99.4,99.7%,101%,123%,104%,135%,73.2%
CCCCC1CCCCN1C(=O)OCC (centres undefined),108%,107%,108%,107%,152%,106%,127%,99.7%,108%,101%,103%,,97.8%,106,96.1%,93.5%,111%,101%,104%,107%
N#CCN1C(=O)C2C3=C(CCCC3)SC2N=C1CN1CCCC1 (centres undefined),99.7%,70.1%,111%,94.9%,88.6%,118%,107%,92.5%,96.8%,120%,74.4%,,88.3%,106,102%,48.5%,98.2%,97.7%,120%,83.6%
CCCCCCCC/C=C\CCCCCCCCOc1ccccc1CC(=O)NCC[N+](C)(C)C,80.1%,54.6%,89.8%,72.9%,16.6%,65.9%,63.8%,77.5%,88.9%,57.4%,56.6%,,45.9%,25.3,12.7%,4.4% (active),74.7%,74.1%,88.8%,66.5%
CCc1ccccc1-n1c(-c2ccc(Cl)cc2)cc(-c2ccc(Cl)cc2)c(C#N)c1=O,77.1%,66.1%,90.8%,101%,93.3%,83.6%,89%,104%,98.6%,85.3%,,84.4,98.6%,109,84.9%,76.4%,88.7%,82.4%,99.4%,84.8%
COc1cc(/C=N/Nc2ncc(-c3cc4cc5c(cc4o3)OCO5)s2)cc(OC)c1OC,48%,30.1%,93.8%,46.5%,66.3%,74.9%,67.1%,81.7%,42.2%,26.3%,35.7%,,72.4%,76.1,68.1%,21.5%,4.87% (active),36.1%,60.7%,33.7%
N#Cc1c(-c2cccc(Cl)c2)cc(-c2cccc(F)c2)[nH]c1=O,98.6%,85.5%,99.9%,89.9%,88.7%,95.6%,91.2%,94.3%,102%,101%,90.2%,,85.8%,91.1,86.7%,85.3%,89.4%,89.6%,97.9%,76.8%
Cc1ccc2c(c1)Sc1c(ccc3ccccc13)N2,82.9%,39.7%,90.7%,50.6%,63.6%,59.5%,69.8%,47.5%,80.4%,65.4%,32.3%,,51.8%,94.5,45.3%,61%,46%,45.6%,84.7%,
Cc1c(C(=O)NC(Cc2ccccc2)C(O)C(=O)NCc2ccc(F)cc2)[nH]c2ccccc2c1=O (centres undefined),109%,94.2%,111%,102%,114%,104%,103%,108%,103%,109%,103%,,99.1%,100,90.2%,103%,103%,101%,107%,111%
CC1(C)CC[C@]2(C(=O)N3CCOCC3)CC[C@]3(C)C(=CC[C@@H]4[C@@]5(C)CC[C@H](OC(=O)c6cccnc6)C(C)(C)[C@@H]5CC[C@]43C)[C@@H]2C1,60.9%,36%,88.6%,70.4%,84.3%,71.1%,51.2%,71.5%,65.5%,72.8%,49.4%,,67.7%,67.5,53.2%,38.9%,54.3%,28%,66.1%,35.7%
N/C(=N/N=C/c1ccccc1)N/N=C\c1ccccc1,73.6%,21.8%,67.4%,76.3%,24.8%,76%,66.9%,58%,68.5%,26.8%,44.1%,,67.1%,74.6,50.2%,64.3%,34.1%,62.1%,71.9%,70.5%
Cc1ccc(S(=O)(=O)N/N=C\c2cc(Cl)ccc2O)cc1,92.1%,82%,95.3%,93.8%,91%,94.7%,92.1%,76.6%,107%,96.2%,81.8%,,88.5%,86.2,90.4%,93.6%,99.6%,88.3%,98.3%,106%
O=c1c2cc(F)ccc2sc2c(NCCCN3CCCC3)nc3ccccc3c12,60.1%,-29.7% (active),26.5%,21.1%,22.7%,47.6%,55.1%,65.3%,54.2%,-64.2% (active),7.59% (active),,21.5%,53.6,33.2%,43.8%,58.8%,-87.1% (active),-52.8% (active),-75.9% (active)
COc1cc(C(=O)c2cc(C)c3[nH]c4ccc(Cl)cc4c3c2C)cc(OC)c1OC,-19.7% (active),13.6%,27.9%,22.1%,36.6%,25.5%,4.51% (active),-10.1% (active),68%,17.5%,7.42% (active),,22.9%,35.6,20%,27.3%,-55.8% (active),8.56% (active),53.6%,
CC(C)(C)c1ccc(/C=C/C(=O)Nc2ccc(O)cc2)cc1,70.3%,4.2% (active),67%,53%,90.9%,59.7%,79.5%,40.6%,64.9%,28.4%,43.4%,,96.6%,83.3,72.8%,59%,51.4%,-3.96% (active),86.5%,
NC(=N\N=C/c1ccccc1[N+](=O)[O-])/C(N)=N\N=C/c1ccccc1[N+](=O)[O-],107%,101%,146%,107%,103%,99.7%,105%,97.2%,113%,111%,105%,,97.9%,106,108%,102%,105%,104%,118%,108%
O=C1Nc2ccc(F)cc2C12Nc1cc(Cl)ccc1S2 (centres undefined),101%,48.6%,88.6%,88.1%,110%,100%,89.8%,93.8%,109%,90.9%,,103,70.9%,92.1,94.6%,57.3%,83.4%,85.6%,118%,75.4%
CCCCOc1nc2ccccc2cc1C1CNC(=O)c2ccccc2N1 (centres undefined),10.7%,12.8%,45.6%,47.5%,-14.3% (active),43.6%,-5.68% (active),-25.5% (active),57.2%,-23.1% (active),15.3%,,3.14% (active),33.4,18.6%,24.7%,15.6%,27.1%,45.8%,32.6%
Fc1ccc(CNc2c3ccccc3nc3ccccc23)cc1F,39.5%,12.3%,50.7%,34.8%,7.37% (active),57.2%,29.8%,22.1%,65.1%,43.1%,18%,,66.2%,32.9,30.3%,35.7%,66.2%,12.5%,82.4%,60%
CN(C)CCCn1c(=O)c2ccccc2c2ccccc21,44.1%,88.1%,100%,67%,74.7%,68.2%,83.3%,85.6%,93.8%,87.8%,64.7%,,85.9%,73.4,87.9%,70%,79.7%,56.5%,103%,82.2%
COc1ccc(-c2nc3ccc4[nH]ncc4c3c3c2CCCC3)cc1B(O)O,45.9%,59.8%,75%,69.3%,6.38% (active),56.3%,56.3%,52.8%,88.5%,46.5%,34.4%,,18.9%,82.7,78%,57.6%,73.8%,40.4%,68.1%,47.1%
CS(=O)c1cccc(-c2ccc3nc(N)n(-c4ccc(C(F)(F)F)cc4)c(=O)c3c2)c1 (centres undefined),103%,96.2%,78.6%,90.5%,92.5%,89.1%,92.1%,91.7%,101%,99.5%,105%,,114%,91.7,88.9%,83.5%,87.8%,88.1%,114%,95%
CC(=O)OC[C@H]1OC(Sc2sc(C(=O)c3ccc(Br)cc3)c(N)c2-c2nc3ccccc3s2)[C@H](OC(C)=O)[C@@H](OC(C)=O)[C@@H]1OC(C)=O (some centres undefined),35.8%,66.4%,20%,10.4%,70.8%,60.9%,69.6%,15.7%,80.1%,61.6%,59.8%,,-16.7% (active),75.2,57.6%,71.3%,22.1%,37.1%,70.7%,89.3%
CC/C=C\C/C=C\C[C@H](O)C/C=C1/C(=O)C=C[C@@H]1C/C=C\CCCC(=O)O,35.4%,10.5%,47%,25.6%,68.5%,53.9%,86.2%,32.7%,31.3%,14.3%,48%,,80.7%,44.3,-27.9% (active),30.1%,20.7%,-10.1% (active),17.5%,-43.4% (active)
Cc1cc(Cl)ccc1Nc1nc(C(F)(F)F)ccc1C(=O)N/N=C/c1ccc(N(C)C)cc1,40.3%,18.9%,22.1%,22%,-4.86% (active),31.8%,-7.53% (active),41.4%,30%,33.9%,15.9%,,65.1%,42,16.2%,30.3%,12.9%,27%,45.2%,9.47% (active)
CC(C)C(NC(=O)C1(NC(=O)OCc2ccccc2)CCCC1)C(=O)O (centres undefined),118%,91.7%,111%,105%,134%,111%,112%,111%,89.2%,102%,112%,,92.3%,103,86.7%,102%,102%,90.2%,107%,106%
